In article PMC7862700, “An all-to-all approach to the identification of sequence-specific readers for epigenetic DNA modifications on cytosine”:

What was measured:
Assay in all cases: DAPPL (digital affinity profiling via proximity ligation, sequencing); 10 mM Tris-HCl pH 7.5, 50 mM NaCl, 1 mM DTT, 4% glycerol, room temperature, 30 min; GST-TFs on glutathione beads, 16-mer random dsDNA library, 0.1% formaldehyde crosslink after washing; high values mean tight binding
Conditions in all cases: protein: recombinant; tags: N-terminal GST; dsDNA, one strand shown
FLI1 = molecular target: T1, FLI1 (Homo sapiens, UniProt Q01543 1-452)
T1 sequence: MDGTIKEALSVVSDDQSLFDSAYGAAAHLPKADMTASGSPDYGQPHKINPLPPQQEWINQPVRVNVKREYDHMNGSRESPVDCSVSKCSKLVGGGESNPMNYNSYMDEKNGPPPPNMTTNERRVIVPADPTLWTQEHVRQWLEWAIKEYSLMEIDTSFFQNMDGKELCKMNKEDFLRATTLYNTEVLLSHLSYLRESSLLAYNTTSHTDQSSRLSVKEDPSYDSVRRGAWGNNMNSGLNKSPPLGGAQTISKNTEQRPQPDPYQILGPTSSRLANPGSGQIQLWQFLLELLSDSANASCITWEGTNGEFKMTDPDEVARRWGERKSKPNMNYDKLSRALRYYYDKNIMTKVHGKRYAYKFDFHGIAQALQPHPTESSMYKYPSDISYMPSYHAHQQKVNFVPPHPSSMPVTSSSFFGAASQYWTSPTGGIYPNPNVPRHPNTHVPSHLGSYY
In short: (§1)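 Human transcription factors carrying a GST fusion were produced in yeast, bound to glutathione beads, tagged with DNA barcodes and pooled together with a tag-only sample. Each pool was held with 200 nmole of a random double-stranded 16-mer DNA library in Tris/NaCl/DTT/glycerol buffer for 30 min at room temperature, then washed, crosslinked in 0.1% formaldehyde, proximity-ligated with BsaI/T4 ligase (1 h, 37 °C), PCR-amplified and sequenced on an Illumina NextSeq500. Binding signal is the read frequency of each hexamer for a given factor divided by its frequency in the tag-only sample.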

ELK1 = molecular target: T2, ELK1 (Homo sapiens, UniProt P19419 1-428)
T2 sequence: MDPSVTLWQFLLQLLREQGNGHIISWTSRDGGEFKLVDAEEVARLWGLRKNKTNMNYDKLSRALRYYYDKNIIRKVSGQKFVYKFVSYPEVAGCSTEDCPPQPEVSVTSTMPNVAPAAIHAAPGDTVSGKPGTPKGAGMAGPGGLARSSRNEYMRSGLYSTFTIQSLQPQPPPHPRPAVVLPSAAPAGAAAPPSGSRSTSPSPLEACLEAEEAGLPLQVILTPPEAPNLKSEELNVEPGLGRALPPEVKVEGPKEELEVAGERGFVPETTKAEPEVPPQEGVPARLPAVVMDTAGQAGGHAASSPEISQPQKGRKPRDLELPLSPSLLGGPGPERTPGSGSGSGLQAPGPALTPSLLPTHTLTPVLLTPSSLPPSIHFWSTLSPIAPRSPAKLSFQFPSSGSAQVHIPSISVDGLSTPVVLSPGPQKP
In short: as §1

GABPA = molecular target: T3, GABPA (Homo sapiens, UniProt Q06546 1-454)
T3 sequence: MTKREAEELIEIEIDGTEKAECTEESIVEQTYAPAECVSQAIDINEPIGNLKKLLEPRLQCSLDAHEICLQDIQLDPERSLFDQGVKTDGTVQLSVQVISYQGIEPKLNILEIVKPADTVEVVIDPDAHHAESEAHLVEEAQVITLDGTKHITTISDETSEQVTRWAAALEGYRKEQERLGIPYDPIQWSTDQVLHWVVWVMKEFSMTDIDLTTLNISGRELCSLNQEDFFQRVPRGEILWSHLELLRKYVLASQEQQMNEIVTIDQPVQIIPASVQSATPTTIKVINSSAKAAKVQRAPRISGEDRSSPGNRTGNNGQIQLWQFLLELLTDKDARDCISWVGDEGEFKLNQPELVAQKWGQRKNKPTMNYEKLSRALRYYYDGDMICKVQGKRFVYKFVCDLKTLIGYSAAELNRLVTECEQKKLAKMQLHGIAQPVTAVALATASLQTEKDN
In short: as §1

ERG = molecular target: T4, ERG (Homo sapiens, UniProt P11308 1-479)
T4 sequence: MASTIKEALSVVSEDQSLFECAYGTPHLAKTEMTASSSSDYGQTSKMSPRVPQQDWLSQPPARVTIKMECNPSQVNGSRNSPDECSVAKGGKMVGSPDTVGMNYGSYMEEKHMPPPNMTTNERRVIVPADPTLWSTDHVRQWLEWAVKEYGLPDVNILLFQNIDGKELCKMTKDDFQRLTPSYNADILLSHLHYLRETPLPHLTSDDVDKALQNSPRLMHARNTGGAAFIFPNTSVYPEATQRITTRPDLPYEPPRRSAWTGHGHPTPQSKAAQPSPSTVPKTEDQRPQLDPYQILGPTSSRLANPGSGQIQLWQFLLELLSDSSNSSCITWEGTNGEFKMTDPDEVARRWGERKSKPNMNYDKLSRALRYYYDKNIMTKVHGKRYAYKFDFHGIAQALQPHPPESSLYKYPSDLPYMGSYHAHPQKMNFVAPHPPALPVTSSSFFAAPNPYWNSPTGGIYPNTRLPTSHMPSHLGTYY
In short: as §1

ELF1 = ELF1 (Homo sapiens, UniProt P32519 1-619)
Sequence of ELF1 (P32519 whole entry): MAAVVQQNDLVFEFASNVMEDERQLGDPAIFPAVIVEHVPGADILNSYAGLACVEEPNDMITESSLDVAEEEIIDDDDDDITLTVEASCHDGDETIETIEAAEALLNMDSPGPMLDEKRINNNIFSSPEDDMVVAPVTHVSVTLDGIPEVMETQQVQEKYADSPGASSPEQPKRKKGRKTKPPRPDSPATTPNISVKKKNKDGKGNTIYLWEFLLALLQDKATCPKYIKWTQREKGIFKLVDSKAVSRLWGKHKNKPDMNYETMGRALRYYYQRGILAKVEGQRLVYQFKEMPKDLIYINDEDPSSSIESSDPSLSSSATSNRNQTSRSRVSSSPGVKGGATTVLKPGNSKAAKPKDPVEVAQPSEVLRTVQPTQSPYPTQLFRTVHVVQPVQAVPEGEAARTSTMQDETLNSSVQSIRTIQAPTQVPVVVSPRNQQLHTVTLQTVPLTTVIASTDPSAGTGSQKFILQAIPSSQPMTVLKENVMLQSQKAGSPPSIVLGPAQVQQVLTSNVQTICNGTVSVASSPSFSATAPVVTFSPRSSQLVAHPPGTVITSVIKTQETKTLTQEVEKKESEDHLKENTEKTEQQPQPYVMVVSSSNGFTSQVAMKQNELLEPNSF
In short: as §1

EHF = molecular target: T5, EHF (Homo sapiens, UniProt Q9NZC4 1-300)
T5 sequence: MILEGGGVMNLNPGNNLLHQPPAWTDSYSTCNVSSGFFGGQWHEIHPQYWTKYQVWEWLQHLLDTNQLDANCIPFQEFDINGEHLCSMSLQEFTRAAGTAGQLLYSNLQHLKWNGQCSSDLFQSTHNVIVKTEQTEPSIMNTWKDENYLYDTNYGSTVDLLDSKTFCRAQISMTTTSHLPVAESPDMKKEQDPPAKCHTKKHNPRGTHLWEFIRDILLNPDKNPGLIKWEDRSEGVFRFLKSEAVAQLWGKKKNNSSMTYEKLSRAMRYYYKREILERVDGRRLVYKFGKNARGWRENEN
In short: as §1

SPI1 = SPI1 (Homo sapiens, UniProt P17947 1-270)
In short: as §1

FEV = molecular target: T6, FEV (Homo sapiens, UniProt Q99581 1-238)
T6 sequence: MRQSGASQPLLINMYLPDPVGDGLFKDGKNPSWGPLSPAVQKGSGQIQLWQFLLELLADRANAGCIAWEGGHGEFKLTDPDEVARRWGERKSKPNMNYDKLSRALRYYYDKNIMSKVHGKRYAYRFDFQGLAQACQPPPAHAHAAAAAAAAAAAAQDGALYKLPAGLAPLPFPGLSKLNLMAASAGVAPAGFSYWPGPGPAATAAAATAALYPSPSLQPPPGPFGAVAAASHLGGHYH
In short: as §1

ETV5 = ETV5 (Homo sapiens, UniProt P41161 1-510)
Sequence of ETV5 (P41161 whole entry): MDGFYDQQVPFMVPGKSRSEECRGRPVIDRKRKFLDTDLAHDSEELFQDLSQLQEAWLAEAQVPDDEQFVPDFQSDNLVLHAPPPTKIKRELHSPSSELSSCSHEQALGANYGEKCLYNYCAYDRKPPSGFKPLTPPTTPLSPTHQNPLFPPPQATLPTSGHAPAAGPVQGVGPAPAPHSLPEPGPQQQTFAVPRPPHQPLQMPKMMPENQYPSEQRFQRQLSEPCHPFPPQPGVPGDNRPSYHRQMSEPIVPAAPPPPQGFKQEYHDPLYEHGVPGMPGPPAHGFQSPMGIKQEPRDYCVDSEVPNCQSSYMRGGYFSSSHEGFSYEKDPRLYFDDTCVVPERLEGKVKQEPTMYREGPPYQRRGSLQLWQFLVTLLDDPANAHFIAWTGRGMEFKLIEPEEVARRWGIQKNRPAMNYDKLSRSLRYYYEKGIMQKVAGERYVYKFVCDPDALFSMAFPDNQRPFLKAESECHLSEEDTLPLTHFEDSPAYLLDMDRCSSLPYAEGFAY
In short: as §1

SPIC = molecular target: T7, SPIC (Homo sapiens, UniProt Q8N5J4 1-248)
T7 sequence: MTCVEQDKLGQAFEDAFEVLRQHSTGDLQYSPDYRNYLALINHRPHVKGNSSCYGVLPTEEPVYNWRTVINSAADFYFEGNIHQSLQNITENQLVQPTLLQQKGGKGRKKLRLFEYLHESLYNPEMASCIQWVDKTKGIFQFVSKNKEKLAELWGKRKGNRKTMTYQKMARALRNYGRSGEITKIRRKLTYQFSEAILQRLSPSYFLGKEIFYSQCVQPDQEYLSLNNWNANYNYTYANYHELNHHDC
In short: as §1

ELF4 = ELF4 (Homo sapiens, UniProt Q99607 1-663)
Sequence of ELF4 (Q99607 whole entry): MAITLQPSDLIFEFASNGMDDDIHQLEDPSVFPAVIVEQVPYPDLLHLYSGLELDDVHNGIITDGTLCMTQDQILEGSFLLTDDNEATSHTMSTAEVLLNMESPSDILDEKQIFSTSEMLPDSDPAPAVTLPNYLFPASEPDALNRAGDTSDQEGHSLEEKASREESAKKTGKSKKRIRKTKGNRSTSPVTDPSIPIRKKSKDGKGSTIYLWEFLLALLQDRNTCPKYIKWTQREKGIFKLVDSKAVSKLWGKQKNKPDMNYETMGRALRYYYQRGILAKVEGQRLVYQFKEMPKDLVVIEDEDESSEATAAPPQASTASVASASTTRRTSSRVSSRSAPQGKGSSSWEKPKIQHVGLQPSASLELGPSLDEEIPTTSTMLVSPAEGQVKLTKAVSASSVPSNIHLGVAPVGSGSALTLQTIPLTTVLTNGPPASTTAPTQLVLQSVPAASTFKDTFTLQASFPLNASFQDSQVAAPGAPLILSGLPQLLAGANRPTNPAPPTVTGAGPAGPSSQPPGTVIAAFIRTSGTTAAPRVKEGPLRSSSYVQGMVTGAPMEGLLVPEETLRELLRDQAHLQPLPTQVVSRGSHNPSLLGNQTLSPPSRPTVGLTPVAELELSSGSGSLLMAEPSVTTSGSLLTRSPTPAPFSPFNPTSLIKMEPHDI
In short: as §1

ELK4 = molecular target: T8, ELK4 (Homo sapiens, UniProt P28324-2 1-405)
T8 sequence: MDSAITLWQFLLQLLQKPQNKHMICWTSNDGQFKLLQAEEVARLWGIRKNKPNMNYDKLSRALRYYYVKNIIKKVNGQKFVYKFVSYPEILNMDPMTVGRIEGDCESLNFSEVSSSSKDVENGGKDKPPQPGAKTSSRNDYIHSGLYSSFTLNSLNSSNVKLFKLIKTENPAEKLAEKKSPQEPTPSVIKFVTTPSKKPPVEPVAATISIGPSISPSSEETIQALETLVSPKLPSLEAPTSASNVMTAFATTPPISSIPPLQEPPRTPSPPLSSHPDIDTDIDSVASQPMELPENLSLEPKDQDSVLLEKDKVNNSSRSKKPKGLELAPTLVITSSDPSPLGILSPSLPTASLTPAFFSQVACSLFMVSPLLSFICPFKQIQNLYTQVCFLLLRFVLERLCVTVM
In short: as §1

ETV2 = molecular target: T9, ETV2 (Homo sapiens, UniProt O00321 1-342)
T9 sequence: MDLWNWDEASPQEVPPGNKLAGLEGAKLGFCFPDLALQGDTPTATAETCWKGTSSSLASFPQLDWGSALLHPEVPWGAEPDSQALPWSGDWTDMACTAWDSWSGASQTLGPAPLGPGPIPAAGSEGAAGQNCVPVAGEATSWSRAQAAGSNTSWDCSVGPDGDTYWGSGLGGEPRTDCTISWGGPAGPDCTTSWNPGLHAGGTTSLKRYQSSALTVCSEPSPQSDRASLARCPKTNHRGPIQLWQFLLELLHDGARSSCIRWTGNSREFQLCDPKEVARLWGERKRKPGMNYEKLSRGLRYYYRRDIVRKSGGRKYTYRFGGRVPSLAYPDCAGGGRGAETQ
In short: as §1

ETV1 = ETV1 (Homo sapiens, UniProt P50549 1-477)
Sequence of ETV1 (P50549 whole entry): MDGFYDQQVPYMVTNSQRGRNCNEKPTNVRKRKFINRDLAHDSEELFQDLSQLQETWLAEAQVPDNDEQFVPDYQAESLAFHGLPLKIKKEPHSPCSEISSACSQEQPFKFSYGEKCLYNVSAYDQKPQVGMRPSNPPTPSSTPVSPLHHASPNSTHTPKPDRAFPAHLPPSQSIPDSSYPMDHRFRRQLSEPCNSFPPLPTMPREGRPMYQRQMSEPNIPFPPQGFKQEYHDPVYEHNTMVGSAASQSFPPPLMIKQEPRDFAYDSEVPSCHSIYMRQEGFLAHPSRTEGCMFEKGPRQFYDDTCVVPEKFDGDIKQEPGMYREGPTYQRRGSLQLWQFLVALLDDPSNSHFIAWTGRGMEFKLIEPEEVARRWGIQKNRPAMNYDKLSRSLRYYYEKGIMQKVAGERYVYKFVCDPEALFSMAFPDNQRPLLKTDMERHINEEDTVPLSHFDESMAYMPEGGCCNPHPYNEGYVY
In short: as §1

ELK3 = molecular target: T10, ELK3 (Homo sapiens, UniProt P41970 1-407)
T10 sequence: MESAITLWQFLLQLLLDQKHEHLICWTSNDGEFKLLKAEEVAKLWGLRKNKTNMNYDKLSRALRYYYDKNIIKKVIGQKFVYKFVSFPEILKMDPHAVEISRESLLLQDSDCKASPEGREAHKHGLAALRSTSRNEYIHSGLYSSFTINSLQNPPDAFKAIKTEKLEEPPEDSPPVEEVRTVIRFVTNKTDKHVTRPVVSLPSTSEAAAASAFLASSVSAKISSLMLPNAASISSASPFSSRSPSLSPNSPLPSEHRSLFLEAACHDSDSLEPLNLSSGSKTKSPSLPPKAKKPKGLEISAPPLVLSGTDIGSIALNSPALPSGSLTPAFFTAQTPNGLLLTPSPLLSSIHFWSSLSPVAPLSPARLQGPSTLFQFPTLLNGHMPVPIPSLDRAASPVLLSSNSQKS
In short: as §1

ELF3 = molecular target: T11, ELF3 (Homo sapiens, UniProt P78545 1-371)
T11 sequence: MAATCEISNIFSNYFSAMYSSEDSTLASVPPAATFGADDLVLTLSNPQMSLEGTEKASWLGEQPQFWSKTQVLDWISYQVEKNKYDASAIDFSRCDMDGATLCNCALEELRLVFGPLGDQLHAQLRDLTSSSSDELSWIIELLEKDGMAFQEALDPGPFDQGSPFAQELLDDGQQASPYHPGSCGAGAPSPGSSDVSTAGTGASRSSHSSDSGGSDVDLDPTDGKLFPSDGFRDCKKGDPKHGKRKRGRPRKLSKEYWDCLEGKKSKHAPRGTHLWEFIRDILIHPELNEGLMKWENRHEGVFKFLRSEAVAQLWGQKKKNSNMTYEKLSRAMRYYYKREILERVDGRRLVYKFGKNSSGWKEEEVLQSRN
In short: as §1

SPIB = SPIB (Homo sapiens, UniProt Q01892 1-262)
Sequence of SPIB (Q01892 whole entry): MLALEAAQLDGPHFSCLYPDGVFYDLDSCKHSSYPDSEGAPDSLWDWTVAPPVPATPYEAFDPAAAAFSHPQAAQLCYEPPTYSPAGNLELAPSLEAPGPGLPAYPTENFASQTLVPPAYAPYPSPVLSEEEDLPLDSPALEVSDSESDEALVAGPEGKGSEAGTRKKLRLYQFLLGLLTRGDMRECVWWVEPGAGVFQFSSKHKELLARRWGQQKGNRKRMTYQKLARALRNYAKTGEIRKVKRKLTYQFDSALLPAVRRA
In short: as §1

Sequence	binding signal (FLI1)	binding signal (ELK1)	binding signal (GABPA)	binding signal (ERG)	binding signal (ELF1)	binding signal (EHF)	binding signal (SPI1)	binding signal (FEV)	binding signal (ETV5)	binding signal (SPIC)	binding signal (ELF4)	binding signal (ELK4)	binding signal (ETV2)	binding signal (ETV1)	binding signal (ELK3)	binding signal (ELF3)	binding signal (SPIB)
CAACGC	1.04 fold enrichment (6-mer frequency, TF over GST control)	1.11 fold enrichment (6-mer frequency, TF over GST control)	1.12 fold enrichment (6-mer frequency, TF over GST control)	1.04 fold enrichment (6-mer frequency, TF over GST control)	1.11 fold enrichment (6-mer frequency, TF over GST control)	1.01 fold enrichment (6-mer frequency, TF over GST control)	1.1 fold enrichment (6-mer frequency, TF over GST control)	1.06 fold enrichment (6-mer frequency, TF over GST control)	1.01 fold enrichment (6-mer frequency, TF over GST control)	1.1 fold enrichment (6-mer frequency, TF over GST control)	1.11 fold enrichment (6-mer frequency, TF over GST control)	1.03 fold enrichment (6-mer frequency, TF over GST control)	1.1 fold enrichment (6-mer frequency, TF over GST control)	1.05 fold enrichment (6-mer frequency, TF over GST control)	–	–	–
GATATG	1.15 fold enrichment (6-mer frequency, TF over GST control)	1.06 fold enrichment (6-mer frequency, TF over GST control)	1.07 fold enrichment (6-mer frequency, TF over GST control)	1.11 fold enrichment (6-mer frequency, TF over GST control)	1.03 fold enrichment (6-mer frequency, TF over GST control)	1.12 fold enrichment (6-mer frequency, TF over GST control)	1.06 fold enrichment (6-mer frequency, TF over GST control)	1.08 fold enrichment (6-mer frequency, TF over GST control)	1.1 fold enrichment (6-mer frequency, TF over GST control)	1.23 fold enrichment (6-mer frequency, TF over GST control)	1.11 fold enrichment (6-mer frequency, TF over GST control)	1.07 fold enrichment (6-mer frequency, TF over GST control)	–	1.03 fold enrichment (6-mer frequency, TF over GST control)	1.04 fold enrichment (6-mer frequency, TF over GST control)	1.08 fold enrichment (6-mer frequency, TF over GST control)	–
GGTCCC	1.13 fold enrichment (6-mer frequency, TF over GST control)	1.21 fold enrichment (6-mer frequency, TF over GST control)	1.16 fold enrichment (6-mer frequency, TF over GST control)	1.21 fold enrichment (6-mer frequency, TF over GST control)	1.17 fold enrichment (6-mer frequency, TF over GST control)	1.19 fold enrichment (6-mer frequency, TF over GST control)	1.1 fold enrichment (6-mer frequency, TF over GST control)	1.1 fold enrichment (6-mer frequency, TF over GST control)	1.13 fold enrichment (6-mer frequency, TF over GST control)	1.18 fold enrichment (6-mer frequency, TF over GST control)	1.16 fold enrichment (6-mer frequency, TF over GST control)	1.29 fold enrichment (6-mer frequency, TF over GST control)	1.16 fold enrichment (6-mer frequency, TF over GST control)	1.3 fold enrichment (6-mer frequency, TF over GST control)	1.16 fold enrichment (6-mer frequency, TF over GST control)	–	1.31 fold enrichment (6-mer frequency, TF over GST control)
